An excerpt weighted towards active compounds, which were near 22% of everything screened.
CYP2C19 activ: human CYP2C19 activators, primary screen, biochemical, luminescence; Cytochrome P450 2C19 (Homo sapiens), P33261; recombinant CYP2C19, luciferin-H EGE luminescence; active compounds read high; 0 = fully inhibited enzyme, 1 = untreated enzyme; activation factor at 5 µM; 96,000 tested, under 10 active; AID 1025, 2008;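 active means activation factor of at least 2 at 5 µM in the primary screen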;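 further: 0 = wells with 2.5 mM tranylcypromine and 1 = vehicle-only wells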
Target sequence (P33261 whole entry, looked up): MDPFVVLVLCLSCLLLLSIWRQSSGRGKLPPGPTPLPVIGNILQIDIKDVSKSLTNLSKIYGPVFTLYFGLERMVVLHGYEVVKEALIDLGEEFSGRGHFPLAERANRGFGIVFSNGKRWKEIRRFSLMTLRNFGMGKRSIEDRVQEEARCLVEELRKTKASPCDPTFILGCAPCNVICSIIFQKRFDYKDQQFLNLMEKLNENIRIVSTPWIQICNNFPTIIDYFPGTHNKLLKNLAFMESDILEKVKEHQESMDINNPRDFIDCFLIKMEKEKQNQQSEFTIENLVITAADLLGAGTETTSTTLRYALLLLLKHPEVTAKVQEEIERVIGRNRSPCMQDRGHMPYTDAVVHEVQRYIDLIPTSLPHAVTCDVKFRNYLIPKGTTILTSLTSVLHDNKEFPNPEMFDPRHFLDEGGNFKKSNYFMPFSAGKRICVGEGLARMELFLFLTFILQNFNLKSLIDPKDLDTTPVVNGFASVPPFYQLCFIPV
Measles CPE: compounds protecting cells from measles virus cytopathic effect, primary screen, measles RdRp inhibitor project, single point, MLSMR library, absorbance | protection (pct of control), % at 4 µM | actives 1.5% (n = 140,000) | AID 841, 2007 | Measles virus-infected cells, CPE protection; in the data active means protection mostly above about 24%, no sharp cut-off; inactive means mostly below about 26%
CYP2C9 activ: human CYP2C9 activators, primary screen, biochemical, luminescence; Cytochrome P450 2C9 (Homo sapiens), P11712; recombinant CYP2C9, luciferin-H conversion; active compounds read high; factor 1 = untreated enzyme, 0 = blocked; activation factor at 5 µM; actives 1.4% (n = 96,000);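 active means activation factor of 2 or more for CYP2C9 at a 5 µM dose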;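 further: 0 = sulfaphenazole-blocked wells and 1 = vehicle-only wells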
CYP2C9 inhib: blockers of cytochrome P450 2C9 activity – biochemical, luminescence, ADME assay, primary screen; CYP2C9 Supersomes, luciferin-H conversion; inhibition, % at 5 µM; actives 20% (n = 96,000);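 active means blocking of liver enzyme CYP2C9 beyond about 50% at 5 µM, limit read from the data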
CYP2C19 inh: blockers of cytochrome P450 2C19 activity – biochemical, luminescence, ADME assay, primary screen | P33261 | CYP2C19 Supersomes, luciferin-H EGE luminescence, 30 min | inhibition, % at 5 µM | actives 21% (n = 96,000);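 active means CYP2C19 inhibition above a set limit at 5 µM in the primary screen, cut at about 50% in these data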;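 further: plate controls were negative control wells for no effect and 2.5 mM tranylcypromine positive control for full effect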
Active calls of the source: *.

Oc1ccccc1-c1nnc(SCCN2CCOCC2)n1Cc1ccccc1 was read as CYP2C19 activ 1, Measles CPE 2, CYP2C9 activ 0.9, CYP2C9 inhib 14 and CYP2C19 inh 5.
Cc1cc(C)c(S(=O)(=O)/N=C2\C=CC(=O)C(Cl)=C2)c(C)c1 was read as CYP2C19 activ 0.5, Measles CPE 22, CYP2C9 activ 0.8, CYP2C9 inhib 16 and CYP2C19 inh 51*.
For Cc1cccc(OCCCC(=O)Nc2nccs2)c1 the results were CYP2C19 activ 0.2, CYP2C9 activ 0.8, CYP2C9 inhib 24 and CYP2C19 inh 76*.
For COc1ccc(CNc2nc3ccccc3n2CCN2CCCCC2)c(OC)c1 the results were CYP2C19 activ 0.9, Measles CPE 20, CYP2C9 activ 0.9, CYP2C9 inhib 8 and CYP2C19 inh 10.
O=S(=O)(c1cccc2cccnc12)N1CCOCC1 was read as CYP2C19 activ 0.6, Measles CPE 12, CYP2C9 activ 4*, CYP2C9 inhib -301 and CYP2C19 inh 39.
For O=C(COC(=O)c1ccc(S(=O)(=O)N2CCCC2)cc1)NCc1ccc(F)cc1 the results were CYP2C19 activ 0.8, Measles CPE 23, CYP2C9 activ 0.7, CYP2C9 inhib 26 and CYP2C19 inh 23.
Screening Cc1ccc(-c2nn3c(C)nnc3s2)cc1NC(=O)CSc1ccc(Cl)cc1 returned Measles CPE 1.
COc1cccc(/C=N/NC(=O)CNC(=O)C2COc3ccccc3O2)c1O (configuration not stated) was read as Measles CPE 4.
Screening Cc1cccc(-c2nnc(SCCC(=O)N3CCOCC3)o2)c1 returned Measles CPE 5.
For CC1(C)C(=O)C2(CCCCC2)C(=O)OC1c1cccn1-c1ccc([N+](=O)[O-])cc1 (configuration not stated) the results were Measles CPE 30.
COc1ccc(N(C)S(=O)(=O)c2ccc3c(c2)CCC(=O)N3)cc1 was read as CYP2C19 activ 0.8, Measles CPE 9, CYP2C9 activ 0.7, CYP2C9 inhib 31 and CYP2C19 inh 22.
For COc1cc(/C=N/NC(=O)c2cccnc2)ccc1OS(=O)(=O)c1cc(C)ccc1C the results were Measles CPE 22.
`CC(NC(=O)C1CCC1)c1ccc2c(c1)OCO2` (configuration not stated) gave CYP2C19 activ 0.5, Measles CPE 1, CYP2C9 activ 0.7, CYP2C9 inhib 30 and CYP2C19 inh 51*.
`Cc1ccc(S(=O)(=O)Nn2c(C)ccc2C)cc1` gave CYP2C19 activ 0.4, Measles CPE 19, CYP2C9 activ 0.8, CYP2C9 inhib 22 and CYP2C19 inh 64*.
For Cc1cc(C)n(CCCNC(=O)c2ccc(S(=O)(=O)NCc3ccco3)cc2)n1 the results were CYP2C19 activ 0.9, Measles CPE 9, CYP2C9 activ 0.5, CYP2C9 inhib 50* and CYP2C19 inh 10.
Screening COc1ccc(-c2nnc(-c3ccc(OCC(C)C)cc3)o2)cc1 returned CYP2C19 activ 1, Measles CPE 7, CYP2C9 activ 0.8, CYP2C9 inhib 19 and CYP2C19 inh -2.
For CCN(CC)c1ccc(C=C2C(=O)OC3(CCCC3)OC2=O)cc1 the results were Measles CPE 40*.
O=S(=O)(c1cnc[nH]1)N1CCN(c2ccc(Cl)cc2)CC1 was read as CYP2C19 activ 0, Measles CPE 5, CYP2C9 activ 0.2, CYP2C9 inhib 81* and CYP2C19 inh 96*.
Screening O=C(O)CCc1ncc(C(F)(F)F)cc1Cl returned CYP2C19 activ 1, Measles CPE 8, CYP2C9 activ 1, CYP2C9 inhib 1 and CYP2C19 inh -3.
For N#CC1=C(N)OC2=C(CC/C2=C\c2ccccc2Cl)C1c1ccccc1Cl (configuration not stated) the results were Measles CPE 7.
Screening O=C(CSc1nnc(CCc2ccccc2)n1-c1ccc(Cl)cc1)NCc1ccccc1 returned CYP2C19 activ 0.2, Measles CPE 9, CYP2C9 activ 0.1, CYP2C9 inhib 89* and CYP2C19 inh 84*.
For O=C(O)CCC(NC(=O)C(Cc1ccc2c(c1)OCO2)NC(=O)c1ccccc1)C(=O)O (configuration not stated) the results were CYP2C19 activ 0.5, Measles CPE 17, CYP2C9 activ 0.9, CYP2C9 inhib 13 and CYP2C19 inh 47.
For CC12CCC(C(=O)NCc3ccccc3Cl)(C(Br)C1=O)C2(C)C (configuration not stated) the results were Measles CPE 3.
Screening CCN(C1CCCCC1)S(=O)(=O)c1ccc(S(=O)(=O)N(CC(=O)Nc2ccccc2)C2CC2)cc1 returned CYP2C19 activ 1.1, Measles CPE 5, CYP2C9 activ 0.3, CYP2C9 inhib 68* and CYP2C19 inh -14.
Screening Oc1ccc(Br)cc1-c1nc2cnccn2c1NC1CCCC1 returned CYP2C19 activ 0.6, Measles CPE 11, CYP2C9 activ 0.5, CYP2C9 inhib 50 and CYP2C19 inh 40.
Screening CC1(C)Cc2c(sc3nc(N/N=C/c4ccccc4)[nH]c(=O)c23)CO1 returned Measles CPE 21*.
For CCCCOc1ccccc1NC(=O)c1ccco1 the results were CYP2C19 activ 0.5, Measles CPE 2, CYP2C9 activ 1, CYP2C9 inhib 0 and CYP2C19 inh 52*.
For COc1ccc(N/C=C/C(=O)c2ccc(Oc3ncccn3)cc2)cc1 the results were CYP2C19 activ 0.9, Measles CPE 6, CYP2C9 activ 0.9, CYP2C9 inhib 10 and CYP2C19 inh 11.
`CCCCNC(=O)C1CC(c2cccc([N+](=O)[O-])c2)=NO1` (configuration not stated) gave CYP2C19 activ 1, Measles CPE 7, CYP2C9 activ 2*, CYP2C9 inhib -99 and CYP2C19 inh 0.
Screening CC(C)(C)NC(=O)CN(C(=O)Cn1nnc(-c2ccccc2F)n1)c1cccc2c1CCCC2 returned CYP2C19 activ 0.4, Measles CPE 4, CYP2C9 activ 0.1, CYP2C9 inhib 88* and CYP2C19 inh 57*.
O=C(CCN1CCN(c2ccccn2)CC1)Nc1ccc(F)cc1 was read as CYP2C19 activ 0.9, Measles CPE 11, CYP2C9 activ 0.5, CYP2C9 inhib 48 and CYP2C19 inh 9.
For COc1ccc(-c2noc(CSc3nnc(Cc4ccccc4)n3-c3ccc(Cl)cc3)n2)cc1 the results were CYP2C19 activ 0.1, Measles CPE 37, CYP2C9 activ 0.2, CYP2C9 inhib 80* and CYP2C19 inh 87*.
Screening COc1ccccc1NC(=O)COC(=O)c1cnccn1 returned CYP2C19 activ 0.9, Measles CPE 7, CYP2C9 activ 0.7, CYP2C9 inhib 32 and CYP2C19 inh 12.
Screening Cc1cc[n+](CC(=O)c2cc3ccccc3oc2=O)cc1 returned Measles CPE 11.

Compound activity: PubChem BioAssay, several laboratories
